Screen size: about 5,500 compounds; about 2,000 (36%) were called active. Another 18% or so got no clear call; they are omitted. Cut-off read from the data, not from the text of the source: active = normalized growth mostly below about 0.91 (no sharp cut-off); inconclusive = no clear call, values can overlap the other calls; inactive = mostly above about 0.92. Some of the results follow.
Test: chemical genetic growth profiling, strain panel (AID 1159580);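 note: tested at 20 µM; growth read once vehicle control cultures reached saturation at 30 °C; 1 = growth at the plate median or of vehicle wells; lower values mean less growth of the strain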
Conditions: growth OD

Measured: normalized growth

NC[C@H]1O[C@H](O[C@H]2[C@H](O)[C@@H](O[C@H]3O[C@H](CO)[C@@H](O)[C@H](N)[C@H]3O)[C@H](N)C[C@@H]2N)[C@H](N)C[C@@H]1O
inactive: S. cerevisiae deletion strains, locus YJR075W, strain HOC1, stronger effect = lower value 1.01 | S. cerevisiae deletion strains, locus YKL009W, strain mrt4, stronger effect = lower value 1.02 | S. cerevisiae deletion strains, locus YKL068W, stronger effect = lower value 0.998 | S. cerevisiae deletion strains, locus YKL085W, strain MDH1 (second series), stronger effect = lower value 1 | S. cerevisiae deletion strains, locus YKL085W, strain MDH1, stronger effect = lower value 1 | S. cerevisiae deletion strains, locus YKL160W, strain elf1, stronger effect = lower value 0.959 | S. cerevisiae deletion strains, locus YKL190W, strain CNB1, stronger effect = lower value 0.994 | S. cerevisiae deletion strains, locus YKR001C, strain vps1, stronger effect = lower value 0.968 | S. cerevisiae deletion strains, locus YKR026C, strain gcn3, stronger effect = lower value 1.02 | S. cerevisiae deletion strains, locus YKR091W, strain srl3, stronger effect = lower value 1.01 | S. cerevisiae deletion strains, locus YLL001W, strain dnm1, stronger effect = lower value 0.987 | S. cerevisiae deletion strains, locus YLL026W, stronger effect = lower value 1.01 | S. cerevisiae deletion strains, locus YLL041C, strain sdh2, stronger effect = lower value 1.01 | S. cerevisiae deletion strains, locus YLR027C, strain aat2, stronger effect = lower value 1 | S. cerevisiae deletion strains, locus YLR039C, strain RIC1, stronger effect = lower value 1.01 | S. cerevisiae deletion strains, locus YLR058C, strain SHM2, stronger effect = lower value 0.994 | S. cerevisiae deletion strains, locus YLR102C, strain apc9, stronger effect = lower value 1.01 | S. cerevisiae deletion strains, locus YLR113W, strain HOG1, stronger effect = lower value 0.978 | S. cerevisiae deletion strains, locus YLR221C, strain rsa3, stronger effect = lower value 0.998 | S. cerevisiae deletion strains, locus YLR258W, strain gsy2, stronger effect = lower value 1.01 | S. cerevisiae deletion strains, locus YLR262C, strain YPT6 (second series), stronger effect = lower value 0.973 | S. cerevisiae deletion strains, locus YLR262C, strain YPT6, stronger effect = lower value 1.05 | S. cerevisiae deletion strains, locus YLR268W, strain sec22, stronger effect = lower value 1.04 | S. cerevisiae deletion strains, locus YLR320W, strain mms22, stronger effect = lower value 1 | S. cerevisiae deletion strains, locus YLR330W, strain CHS5, stronger effect = lower value 1.01 | S. cerevisiae deletion strains, locus YLR342W, strain FKS1 (second series), stronger effect = lower value 1.02 | S. cerevisiae deletion strains, locus YLR342W, strain FKS1, stronger effect = lower value 1.01 | S. cerevisiae deletion strains, locus YLR357W, strain rsc2, stronger effect = lower value 0.991 | S. cerevisiae deletion strains, locus YLR370C, strain arc18, stronger effect = lower value 1.03 | S. cerevisiae deletion strains, locus YLR371W, strain rom2, stronger effect = lower value 1.02 | S. cerevisiae deletion strains, locus YLR384C, strain iki3, stronger effect = lower value 1.02 | S. cerevisiae deletion strains, locus YLR418C, strain cdc73, stronger effect = lower value 0.986 | S. cerevisiae deletion strains, locus YML016C, strain PPZ1, stronger effect = lower value 0.996 | S. cerevisiae deletion strains, locus YML032C, strain rad52, stronger effect = lower value 1.02 | S. cerevisiae deletion strains, locus YML120C, strain ndi1, stronger effect = lower value 1.01 | S. cerevisiae deletion strains, locus YML124C, strain tub3, stronger effect = lower value 1.01 | S. cerevisiae deletion strains, locus YMR058W, strain fet3, stronger effect = lower value 1 | S. cerevisiae deletion strains, locus YMR078C, strain ctf18, stronger effect = lower value 1.01 | S. cerevisiae deletion strains, locus YMR125W, strain sto1, stronger effect = lower value 1.01 | S. cerevisiae deletion strains, locus YMR129W, stronger effect = lower value 1.01 | S. cerevisiae deletion strains, locus YMR205C, strain PFK2, stronger effect = lower value 0.965 | S. cerevisiae deletion strains, locus YMR223W, strain ubp8, stronger effect = lower value 0.988 | S. cerevisiae deletion strains, locus YMR231W, strain pep5, stronger effect = lower value 0.996 | S. cerevisiae deletion strains, locus YMR307W, strain GAS1, stronger effect = lower value 1.01 | S. cerevisiae deletion strains, locus YNL067W, strain RPL9B, stronger effect = lower value 0.99 | S. cerevisiae deletion strains, locus YNL071W, strain lat1, stronger effect = lower value 1.01 | S. cerevisiae deletion strains, locus YNL128W, strain TEP1, stronger effect = lower value 0.995 | S. cerevisiae deletion strains, locus YNL153C, strain GIM3, stronger effect = lower value 0.994 | S. cerevisiae deletion strains, locus YNL183C, strain NPR1, stronger effect = lower value 0.933 | S. cerevisiae deletion strains, locus YNL209W, strain ssb2, stronger effect = lower value 1.01 | S. cerevisiae deletion strains, locus YNL233W, strain BNI4, stronger effect = lower value 1.01 | S. cerevisiae deletion strains, locus YNL248C, strain rpa49, stronger effect = lower value 0.956 | S. cerevisiae deletion strains, locus YNL250W, strain rad50, stronger effect = lower value 1.01 | S. cerevisiae deletion strains, locus YNL271C, strain bni1, stronger effect = lower value 1 | S. cerevisiae deletion strains, locus YNL298W, strain CLA4, stronger effect = lower value 0.998 | S. cerevisiae deletion strains, locus YNL307C, strain MCK1, stronger effect = lower value 1.01 | S. cerevisiae deletion strains, locus YNL322C, strain KRE1 (second series), stronger effect = lower value 1 | S. cerevisiae deletion strains, locus YNL322C, strain KRE1, stronger effect = lower value 1.01 | S. cerevisiae deletion strains, locus YNR049C, strain mso1, stronger effect = lower value 1.02 | S. cerevisiae deletion strains, locus YNR052C, strain pop2, stronger effect = lower value 1.01 | S. cerevisiae deletion strains, locus YOL006C, strain TOP1, stronger effect = lower value 1.02 | S. cerevisiae deletion strains, locus YOL012C, strain htz1 1.38 | S. cerevisiae deletion strains, locus YOL147C, strain pex11, stronger effect = lower value 1.01 | S. cerevisiae deletion strains, locus YOR001W, strain rrp6, stronger effect = lower value 1.05 | S. cerevisiae deletion strains, locus YOR061W, strain CKA2, stronger effect = lower value 1.01 | S. cerevisiae deletion strains, locus YOR069W, strain VPS5, stronger effect = lower value 1.01 | S. cerevisiae deletion strains, locus YOR070C, strain gyp1, stronger effect = lower value 1.02 | S. cerevisiae deletion strains, locus YOR080W, strain dia2, stronger effect = lower value 1.01 | S. cerevisiae deletion strains, locus YOR083W, strain WHI5, stronger effect = lower value 0.959 | S. cerevisiae deletion strains, locus YOR106W, strain vam3, stronger effect = lower value 0.964 | S. cerevisiae deletion strains, locus YOR136W, strain idh2, stronger effect = lower value 0.993 | S. cerevisiae deletion strains, locus YOR144C, strain elg1, stronger effect = lower value 1.01 | S. cerevisiae deletion strains, locus YOR184W, strain ser1, stronger effect = lower value 0.99 | S. cerevisiae deletion strains, locus YOR231W, strain MKK1, stronger effect = lower value 0.971 | S. cerevisiae deletion strains, locus YOR265W, strain rbl2, stronger effect = lower value 1.03 | S. cerevisiae deletion strains, locus YOR270C, strain vph1, stronger effect = lower value 0.943 | S. cerevisiae deletion strains, locus YOR290C, strain snf2, stronger effect = lower value 0.987 | S. cerevisiae deletion strains, locus YOR316C, strain cot1, stronger effect = lower value 1.01 | S. cerevisiae deletion strains, locus YPL051W, strain arl3, stronger effect = lower value 0.988 | S. cerevisiae deletion strains, locus YPL055C, strain LGE1, stronger effect = lower value 0.974 | S. cerevisiae deletion strains, locus YPL078C, strain atp4, stronger effect = lower value 0.959 | S. cerevisiae deletion strains, locus YPL106C, strain sse1, stronger effect = lower value 1.03 | S. cerevisiae deletion strains, locus YPL240C, strain hsp82, stronger effect = lower value 1.02 | S. cerevisiae deletion strains, locus YPL256C, strain CLN2, stronger effect = lower value 0.968 | S. cerevisiae deletion strains, locus YPR119W, strain clb2, stronger effect = lower value 1.01 | S. cerevisiae deletion strains, locus YPR141C, strain kar3, stronger effect = lower value 1.01 | S. cerevisiae deletion strains, locus YPR163C, strain tif3, stronger effect = lower value 1.02 | S. cerevisiae deletion strains, locus YPR167C, strain met16, stronger effect = lower value 1.01 | S. cerevisiae deletion strains, strain wtn01, stronger effect = lower value 1.01 | S. cerevisiae strains, strain wild type, stronger effect = lower value 0.998

Reference: PubChem BioAssay AID1159580 (chemical genetic matrix, 2015)
